Experimental data published in article PMC5540273 (PLoS ONE, 2017).

What was measured:
Conditions in all cases: concentration: 1 μM, replicates: in singlicate; n = 1
HIPK3 = tested on: HIPK3
HIPK4 = tested on: HIPK4
HPK1 = tested on: HPK1
HUNK = tested on: HUNK
ICK = tested on: ICK
IGF1R = tested on: IGF1R
IKK-alpha = tested on: T1, IKK-alpha
T1 construct: gene CHUK

IKK-beta = tested on: T2, IKK-beta
T2 construct: gene IKBKB

IKK-epsilon = tested on: T3, IKK-epsilon
T3 construct: gene IKBKE

INSRR = tested on: INSRR
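Also: KINOMEscan kinase panel screen.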

SMILES | %Inh (HIPK3) [%] | %Inh (HIPK4) [%] | %Inh (HPK1) [%] | %Inh (HUNK) [%] | %Inh (ICK) [%] | %Inh (IGF1R) [%] | %Inh (IKK-alpha) [%] | %Inh (IKK-beta) [%] | %Inh (IKK-epsilon) [%] | %Inh (INSRR) [%]
CCC(=O)c1c(-c2ccccc2)c2cc(Cl)ccc2c(=O)n1Cc1cc(S(C)(=O)=O)n(CC(F)F)n1 | 0 | 0 | 0 | 3 | 0 | 10 | 0 | 0 | 0 | 0
COc1cc2ncn(-c3cc(OCc4ccncc4)c(C(N)=O)s3)c2cc1OC [GSK336313] | 21 | 0 | 21 | 0 | 4 | 0 | 0 | 0 | 26 | 99.3
COC(=O)c1c(-c2ccccc2)c2cc(C)ccc2c(=O)n1Cc1ccccc1 | 0 | 0 | 0 | 0 | 0 | 5 | 0 | 0 | 0 | 1
COc1ccc(-c2cc3c(C)nc(N)nc3n([C@H]3CC[C@H](OCCO)CC3)c2=O)cn1 | 5 | 0 | 0 | 0 | 0 | 0 | 0 | 0 | 0 | 0
C[C@@H]1CC[C@H](C(=O)NC2CCCCC2)CN1c1cc(-c2ccc3c(N)n[nH]c3c2)nc(N)n1 [GSK2291363] | 14 | 0 | 50 | 0 | 18 | 30 | 0 | 0 | 25 | 0
COc1cc(Nc2nccc(N3CCC(NC(=O)C(C)c4ccc(Cl)cc4)C3)n2)cc(OC)c1OC (stereo not drawn) [GSK1379757] | 0 | 0 | 37 | 16 | 0 | 13 | 0 | 0 | 23 | 0
O=C(Nc1ccc2c(c1)OCO2)NC1CCN(c2ccnc(NCc3ccc(F)cc3)n2)CC1 [GSK1379859] | 9 | 0 | 29 | 1 | 0 | 0 | 0 | 0 | 11 | 0
O=C(Nc1n[nH]c2nc(-c3ccccc3)c(Cl)cc12)C1CC1 [SB-734909] | 33 | 0 | 11 | 20 | 29 | 0 | 43 | 56 | 0 | 8
CCC(=O)c1c(-c2ccccc2)c2cc(Cl)ccc2c(=O)n1Cc1cc(C(=O)NC2CC2)n(C)n1 | 2 | 1 | 0 | 0 | 4 | 0 | 5 | 10 | 0 | 0
Nc1nccc2scc(-c3ccc4c(c3)CCN4C(=O)Cc3ccccc3)c12 [GSK2576924] | 11 | 0 | 18 | 0 | 0 | 1 | 0 | 0 | 12 | 0
CCc1nc(-c2cccc(C)c2)c(-c2ccncc2)s1 | 0 | 0 | 8 | 0 | 0 | 0 | 0 | 0 | 0 | 0
O=C(NCc1cccs1)c1cc(C(=O)c2c(Cl)cccc2Cl)c[nH]1 [GW823670] | 0 | 0 | 37 | 31 | 0 | 1 | 0 | 0 | 3 | 0
Cc1cccc(-c2nc(Nc3ccc4c(cnn4C)c3)c3ccccc3n2)n1 [GW876731] | 0 | 14 | 0 | 35 | 10 | 0 | 1 | 13 | 21 | 15
Cl.c1ccc(Cn2cnc3cc(Nc4ncnc5ccccc45)ccc32)cc1 [GW272142] | 8 | 0 | 36 | 5 | 0 | 34 | 0 | 12 | 17 | 36
Cc1nnc(-c2ccc3ncn(-c4ccc(S(C)=O)cc4)c3c2)o1 (stereo not drawn) | 13 | 6 | 0 | 0 | 0 | 0 | 25 | 7 | 0 | 0
COc1cccc(-n2cnc3c(N)ncnc32)c1 [SKF-97416] | 26 | 13 | 0 | 16 | 34 | 0 | 50 | 32 | 0 | 5
CCCNC(=O)Nc1ccc(Oc2ncnc3ccn(C)c23)cc1 | 14 | 19 | 0 | 0 | 17 | 0 | 1 | 0 | 0 | 0
CCn1c(-c2nonc2N)nc2ccccc21 [SB-693162/GW549034] | 62 | 1 | 7 | 36 | 64 | 0 | 23 | 49 | 29 | 48
